Inhibition data for 40 compounds are collected here from ChEMBL document CHEMBL1157539, “Thousands of chemical starting points for antimalarial lead identification” (Nature, 2010).

In one experiment the test system is Plasmodium falciparum. Nature of the experiment: GSK_TCMDC: Inhibition of Plasmodium falciparum 3D7 in whole red blood cells, using parasite LDH activity as an index of growth. Test compounds present at 2uM. The experiment is classed as functional.
On to `CCCc1cc(NC2CCN(C)CC2)nc(Nc2cccc(OC)c2)n1`, for which the Inhibition – broadly, the percentage by which the read-out fell short of the control – was found to be 100%.

Regarding `Br.CCCCC(NCC)c1ccc(OCCOc2ccc(C(CCCC)NCC)cc2)cc1` (centres undefined), the Inhibition was determined as 100%.

With `O=C(Nc1cccc(CN2CCCN(Cc3cccc(Cl)c3)CC2)c1)c1ccc(Br)cc1.O=C(O)C(F)(F)F`, the Inhibition was determined as 92%.

In turn, `Cc1nc2nc(N)nc(N)c2c(C)c1Cc1cccs1.Cl` showed an Inhibition of 95%.

For another experiment, the system named is Plasmodium falciparum. Nature of the experiment: GSK_TCMDC: Inhibition of Plasmodium falciparum Dd2 in whole red blood cells, using parasite LDH activity as an index of growth. Test compounds present at 2uM. The experiment is classed as functional.
On to `CS(=O)(=O)Nc1ccc2[nH]cc(C3CCN(CC4CCC(NC(=O)/C=C/c5ccc(Cl)c(Cl)c5)CC4)CC3)c2n1` (centres undefined), for which the Inhibition turned out to be 10%.

Turning to `O=C(NC1CCN(Cc2ccccc2)CC1)c1csc2nc(-c3ccc(Cl)cc3)cn12`, the Inhibition is reported as 14%.

Consider `O=C(O)C(F)(F)F.O=S(=O)(NCCN1CCCC1)c1cccc(-c2ccc(CNCc3ccc(F)cc3)cc2)c1`, for which the Inhibition was 41%.

As to `O=C(Nc1ccc(C(F)(F)F)cc1)Nc1ccccc1N1CCNCC1.O=C(O)C(F)(F)F`, the Inhibition is reported as 69%.

The compound `CC(C)CCN1CCC(Oc2ccc(NC(=O)c3cccs3)cc2Cl)CC1.O=C(O)C(F)(F)F` returned an Inhibition of 96%.

`CNC(=O)c1ccccc1Nc1nc(Nc2ccc(N3CCOCC3)cc2)ncc1Cl.Cl`: the Inhibition stood at 97%.

Regarding `O=C(Nc1ccc(Cl)c(Cl)c1)Nc1ccc(F)c([N+](=O)[O-])c1`, the Inhibition was found to be 96%.

As to `CN(CCc1ccccn1)c1cccc2c1nc(-c1cccnc1)n2CCNCc1ccccc1.O=C(O)C(F)(F)F`, the Inhibition came out at 97%.

As to `C=CCn1cc(C2CCN(CCCCNC(=O)c3sc(-c4ccc(C(F)(F)F)cc4)nc3CO)CC2)c2cc(OC)ccc21`, the Inhibition is given as 4%.

`N#Cc1cccc(NC(=O)Nc2cccc(OC3CCN(Cc4ccccc4)CC3)c2)c1.O=C(O)C(F)(F)F` displayed an Inhibition of 48%.

The compound `COc1ccc(NCCCNc2ccnc3ccccc23)cc1` had an Inhibition of 17%.

Take `COC(=O)c1cccc(CNCc2ccc(-c3cccc(-c4nc5cc(C(F)(F)F)ccc5[nH]4)c3)cc2)c1.O=C(O)C(F)(F)F`: the Inhibition came out at 97%.

For `Cc1cccc2nc(-c3ccc(-c4ccc(CN5CCN(c6ccncc6)CC5)cc4)cc3)[nH]c12.O=C(O)C(F)(F)F`, the Inhibition was 100%.

For the compound `Cl.O=S(=O)(Nc1cc2c(cc1O)CCN(C1CCC1)CC2)c1ccc(-c2ccc(F)cc2)cc1`, the Inhibition came to 99%.

With `CCCSc1nc2c(c(=O)n1Cc1ccco1)C1(CCCCC1)Cc1ccccc1-2`, the Inhibition is recorded as 95%.

Regarding `CCCCC(CC)NC(=O)[C@H]1CNCCN1C(=O)CCCc1ccccc1.O=C(O)C(F)(F)F` (some centres undefined), the Inhibition is recorded as 0%.

Take `Cc1cn(CC(=O)Nc2cccc(-c3cccc(-c4nc5cc(C(F)(F)F)ccc5[nH]4)c3)c2)c(=O)[nH]c1=O`: the Inhibition turned out to be 51%.

`S=C(NCCCCCN1CCC(c2c[nH]c3ccccc23)CC1)Nc1cc(Cl)cc(Cl)c1` yielded an Inhibition of 35%.

`CCNC(=O)Nc1cccc(-c2cccc(-c3nc4cccc(C)c4[nH]3)c2)c1` had an Inhibition of 31%.

The compound `CN1C(C)(C)CC(NC(=O)c2ccc(-c3nc4cc(Cl)ccc4[nH]3)cc2)CC1(C)C` yielded an Inhibition of 36%.

With `Cl.c1ccc(-c2ccc3c(Nc4ccc5[nH]ccc5c4)ccnc3c2)nc1`, the Inhibition amounted to 78%.

`COc1ccc(C2CCN(CCCCNC(=O)c3ccc(NC(=O)c4ccc(Cl)cc4)cc3)CC2)cc1Cl` registered an Inhibition of 75%.

Compound `COc1ccccc1C(C)NCC(=O)Nc1cc(C(F)(F)F)ccc1Cl` (centres undefined) had an Inhibition of 85%.

Compound `Cl.O=C1CSc2ccc(CNC3CCN(CCc4c(Cl)cnc5ccc(Cl)cc45)CC3)nc2N1` had an Inhibition of 92%.

As to `COC1CCC(C(=O)Nc2ccc(-c3cccc(-c4nc5cccc(C)c5[nH]4)c3)cc2)CC1` (centres undefined), the Inhibition turned out to be 60%.

With `OC(CNCc1ccccc1OCc1ccccc1)c1cccc(I)c1` (centres undefined), the Inhibition is on record as 100%.

Compound `Cc1ccc(NCc2cccc(F)c2)cc1S(=O)(=O)N[C@@H]1CCN(C#N)C1` registered an Inhibition of 83%.

The compound `Cn1nc(-c2ccc(NC(=O)Nc3cc(C(F)(F)F)ccc3F)cc2)c2cnc(NCCc3c[nH]cn3)nc21.O=C(O)C(F)(F)F` gave an Inhibition of 56%.

Compound `Cc1cccc2nc(-c3cccc(-c4cccc(C(=O)NCCc5cn(C)cn5)c4)c3)[nH]c12` displayed an Inhibition of 78%.

The compound `CCNc1cc(C(=O)N[C@@H](Cc2ccccc2)[C@H](O)CNCCc2cccc3ccccc23)cc(N2CCCC2=O)c1.O=CO` showed an Inhibition of 39%.

`COc1ccc(CNCCCCCCNCc2ccc(OC)c3ccccc23)c2ccccc12.Cl` had an Inhibition of 49%.

`CC(C)CCN1C(=O)C(NC(=O)Oc2ccccc2)C(=O)N(CC23CC4CC(CC(C4)C2)C3)c2ccccc21` (centres undefined) displayed an Inhibition of 4%.

Compound `CC(C)CNC(=S)N1CCCN(c2nc3ccc(Cl)cc3s2)CC1` gave an Inhibition of 11%.

In turn, `Cc1cc(C(=O)Nc2nc(-c3ccccn3)nc3ccsc23)no1` gave an Inhibition of 90%.

As to `C=CCOC(=O)N1CCC(CNCc2cccc(-c3ccc(-c4nc5cc(C(F)(F)F)ccc5[nH]4)cc3)c2)C1.O=C(O)C(F)(F)F` (centres undefined), the Inhibition is 96%.

Take `C=C[C@H]1CN2CC[C@H]1C[C@H]2[C@H](O)c1ccnc2ccc(OC)cc12.O.O=S(=O)(O)O`: the Inhibition is on record as 22%.

Turning to `CCCc1cc(NC2CCN(C)CC2)nc(Nc2cccc(OC)c2)n1`, the Inhibition came to 28%.

In turn, `Br.CCCCC(NCC)c1ccc(OCCOc2ccc(C(CCCC)NCC)cc2)cc1` (centres undefined) displayed an Inhibition of 99%.

`O=C(Nc1cccc(CN2CCCN(Cc3cccc(Cl)c3)CC2)c1)c1ccc(Br)cc1.O=C(O)C(F)(F)F` yielded an Inhibition of 16%.

As for `Cc1nc2nc(N)nc(N)c2c(C)c1Cc1cccs1.Cl`, the Inhibition worked out at 2%.
